# Inconclusive results are not listed. Calls of active or inactive are those of the source. The call rests on the fitted dose curve; in most records, active means well fitted inhibition curve with a large enough effect; inconclusive means small, poorly fitted or top-dose-only effect; inactive means flat fitted curve, though single readings scatter.
# Biological target: Ubiquitin carboxyl-terminal hydrolase 1 (Homo sapiens) (UniProt O94782)
# Assay: Inhibitors of USP1/UAF1: Pilot qHTS (AID 504865);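 further: rhodamine fluorescence freed from ubiquitin-rhodamine substrate followed over time; top concentration of the series differs between compounds; nearly all actives have a fitted effect of over 35% in size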
# Conditions: purified USP1/UAF1, Ub-rhodamine cleavage fluorescence; series mostly up to 114 µM; activity change, negative = inhibition: at the top concentration
# Method in brief: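 In 50mM HEPES pH 7.8 containing 0.5mM EDTA, 1mM TCEP, 0.1 mg/ml BSA and 0.01% Tween-20, 1nM USP1/UAF1 is exposed to compound for 15 min, then Ub-Rho (150nM final) is added and fluorescence is read over time.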
# On the % scale 0 is the no-effect control and ±100 the full control effect.
# Chain of Ubiquitin carboxyl-terminal hydrolase 1 (Homo sapiens) (O94782 whole entry, looked up): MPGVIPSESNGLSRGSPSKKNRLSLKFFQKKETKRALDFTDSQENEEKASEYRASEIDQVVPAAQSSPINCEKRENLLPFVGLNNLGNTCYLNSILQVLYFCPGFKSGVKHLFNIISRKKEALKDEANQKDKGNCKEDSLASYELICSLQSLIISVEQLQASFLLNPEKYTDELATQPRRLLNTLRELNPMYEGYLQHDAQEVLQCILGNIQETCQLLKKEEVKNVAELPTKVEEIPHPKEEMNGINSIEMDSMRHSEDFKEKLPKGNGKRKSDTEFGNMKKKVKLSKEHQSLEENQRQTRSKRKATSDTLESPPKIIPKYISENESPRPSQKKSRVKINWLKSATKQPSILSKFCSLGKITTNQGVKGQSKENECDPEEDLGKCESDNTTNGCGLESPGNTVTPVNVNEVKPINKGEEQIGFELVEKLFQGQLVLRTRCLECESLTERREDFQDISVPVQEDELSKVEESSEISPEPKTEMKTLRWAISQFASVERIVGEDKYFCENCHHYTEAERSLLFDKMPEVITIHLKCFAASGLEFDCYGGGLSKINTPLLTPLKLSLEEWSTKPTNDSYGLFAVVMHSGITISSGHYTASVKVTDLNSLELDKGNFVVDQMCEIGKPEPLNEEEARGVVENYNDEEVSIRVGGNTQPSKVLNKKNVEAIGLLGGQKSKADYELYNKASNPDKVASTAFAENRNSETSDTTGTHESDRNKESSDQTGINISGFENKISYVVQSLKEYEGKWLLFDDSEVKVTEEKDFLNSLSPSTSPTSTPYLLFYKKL
Compound,"activity change, negative = inhibition",Potency
C[N+]1(CCC(C(N)=O)(c2ccccc2)c2ccccc2)CCCCC1,0.54% (inactive),
CN1C[C@H](C(=O)N[C@]2(C)O[C@@]3(O)[C@@H]4CCCN4C(=O)[C@H](Cc4ccccc4)N3C2=O)C[C@@H]2c3cccc4[nH]cc(c34)C[C@H]21,-7.89% (inactive),
C[C@]12Cc3nonc3C[C@@H]1CC[C@@H]1[C@@H]2CC[C@@]2(C)[C@H]1CC[C@]2(C)O,-7.19% (inactive),
CNC(=O)NC(O)C(Cl)(Cl)Cl (centres undefined),-6.46% (inactive),
CCS(=O)(=O)C(C)(C)S(=O)(=O)CC,-8.01% (inactive),
CCCC(C)C1(CC)C(=O)N=C(S)NC1=O (centres undefined),-11.6% (inactive),
COC(=O)C1=C(C)NC(C)=C(C(=O)OC)C1c1ccccc1[N+](=O)[O-],,inactive
CNC(=O)Oc1ccc2c(c1)[C@]1(C)CCN(C)[C@@H]1N2C,,inactive
CC[C@H]1CN2CCc3cc(OC)c(OC)cc3[C@@H]2C[C@@H]1C[C@H]1NCCc2cc(OC)c(OC)cc21,-1.56% (inactive),
Cc1c(Cl)c(=O)oc2cc(OP(=O)(OCCCl)OCCCl)ccc12,-6.33% (inactive),
Nc1ccc(N)cc1,-2.61% (inactive),
CCN(CC)C(C)C(=O)c1ccccc1 (centres undefined),-7.05% (inactive),
CC(C)(C)OC(=O)c1ncn2c1[C@@H]1CCCN1C(=O)c1c(Br)cccc1-2,-4.67% (inactive),
Cc1ncc2n1-c1ccc(Cl)cc1C(c1ccccc1F)=NC2,-7.63% (inactive),
CN1C(=O)[C@@H](NC(=O)c2cc3ccccc3[nH]2)N=C(c2ccccc2)c2ccccc21,-4.12% (inactive),
OC(c1ccccc1)(c1ccccc1)C1CCNCC1,3.61% [at 54.9 µM] (inactive),
O=C(CCCN1CCC(n2c(=O)[nH]c3ccccc32)CC1)c1ccc(F)cc1,3.88% [at 54.9 µM] (inactive),
CC(C)NCC(O)c1ccc(N)c(C#N)c1 (centres undefined),-4.02% (inactive),
CN1C(=O)CN=C(c2ccccc2)c2cc([N+](=O)[O-])ccc21,-1.64% (inactive),
C[N+](C)(C)CCOC(=O)C(O)(c1ccccc1)c1ccccc1,-7.45% (inactive),
Clc1ccc(C(OCCN2CCCCC2)c2ccccc2)cc1 (centres undefined),-10.2% (inactive),
CN(C)C(=O)Oc1cc(OC(=O)N(C)C)cc(C(O)CNC(C)(C)C)c1 (centres undefined),-3.95% (inactive),
C[C@]12C=CC(=O)C=C1CC[C@@H]1[C@@H]2CC[C@@]2(C)[C@H]1CC[C@]2(C)O,-2.77% (inactive),
C[C@]12CC[C@H]3[C@@H](CC=C4C[C@@H](O)CC[C@@]43C)[C@@H]1CC[C@@H]2O,0.778% (inactive),
